Results filed as inconclusive are left out. Calls of active or inactive are those of the source. Unless noted, calls come from the whole dose curve.
Key:
[1] = Nuclear factor erythroid 2-related factor 2/antioxidant responsive element (Nrf2/ARE) small molecule agonists: qHTS cell viability counter screen in human keratinocytes (AID 1919968; active = well fitted curve in the direction sought with a large enough effect in the repeat runs; an effect the other way counts as inactive or inconclusive; note: nearly all actives have a fitted effect of over 55% in size)
How it was run: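 HaCaT ARE reporter line, 1,500 cells/well; 5 h settle, 37 C/5% CO2; cpd in DMSO pinned; 23 h exposure; CellTiter-Fluor, 1 h; fluorescence.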

[2] = target: Gonadotropin-releasing hormone receptor (Homo sapiens) (UniProt P30968); experiment: Human gonadotropin-releasing hormone receptor (GnRHR) small molecule agonists, calcium flux assay in GnRHR-HEK293 cells (AID 1920063); note: nearly all actives have a fitted effect of over 35% in size
Sequence of Gonadotropin-releasing hormone receptor (Homo sapiens) (P30968 whole entry, looked up): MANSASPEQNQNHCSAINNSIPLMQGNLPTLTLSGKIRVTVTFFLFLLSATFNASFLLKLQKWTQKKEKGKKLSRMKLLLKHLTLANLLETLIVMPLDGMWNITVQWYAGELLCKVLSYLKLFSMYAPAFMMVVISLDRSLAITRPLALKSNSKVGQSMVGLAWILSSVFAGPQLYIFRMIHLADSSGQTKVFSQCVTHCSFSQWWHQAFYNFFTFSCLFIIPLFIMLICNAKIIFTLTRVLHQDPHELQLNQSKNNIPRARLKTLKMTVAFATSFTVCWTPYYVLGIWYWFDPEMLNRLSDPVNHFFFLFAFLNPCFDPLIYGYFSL
How it was run: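 GnRHR-HEK293, 1500 cells/well, 18 h 37 C/5% CO2; Ca dye 1 h 37 C; cpd pinned (DMSO), agonist mode; kinetic FL 480/540, 3 min, 1 s reads; 15 conc, n=3.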

[3] = target: KiSS-1 receptor (Homo sapiens) (UniProt Q969F8); experiment: Human kisspeptin (KISS1R) small molecule agonists, calcium flux assay in KISS1R-HEK293 cells (AID 1920064; active = well fitted curve in the direction sought with a large enough effect in the repeat runs; an effect the other way counts as inactive or inconclusive)
Sequence of KiSS-1 receptor (Homo sapiens) (Q969F8 whole entry, looked up): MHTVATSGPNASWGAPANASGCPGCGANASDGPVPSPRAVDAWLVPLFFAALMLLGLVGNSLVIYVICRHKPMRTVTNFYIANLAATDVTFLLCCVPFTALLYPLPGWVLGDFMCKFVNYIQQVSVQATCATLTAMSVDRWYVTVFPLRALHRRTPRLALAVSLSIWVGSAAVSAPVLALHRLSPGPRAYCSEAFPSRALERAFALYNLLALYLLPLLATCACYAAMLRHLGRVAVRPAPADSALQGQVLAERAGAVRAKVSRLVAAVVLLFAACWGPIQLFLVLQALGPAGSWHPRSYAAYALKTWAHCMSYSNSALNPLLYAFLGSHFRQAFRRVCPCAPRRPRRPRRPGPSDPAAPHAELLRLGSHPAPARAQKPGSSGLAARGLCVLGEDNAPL
How it was run: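 Stable human KISS1R HEK293 line; 18 h plating, 37 C/5% CO2; calcium dye 1 h 37 C; compound pin transfer; kinetic fluorescence Ex/Em 480/540, 3 min.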

[4] = G protein-coupled receptor (GPCR) small molecule agonists, calcium flux assay: HEK293 wild type cell line counter screen (AID 1920065)
How it was run: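 Kinetic fluorescence at Ex/Em 480/540, recorded every second over 3 min, served as the read-out after compound addition. Each compound was tested at 15 concentrations in triplicate on cells pre-loaded with calcium dye for 1 h.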

[5] = p53 small molecule agonists, cell-based qHTS assay with human liver microsomes (AID 1963577)
How it was run: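 Cells carrying a p53-responsive bla reporter were rested 5 h (37 C, 5% CO2) before compound transfer. Human liver microsomes plus NADPH, 0.5 mg/mL final apiece, supplied metabolism during the 16 h 37 C exposure.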

[6] = p53 small molecule agonists, cell-based qHTS assay with rat liver microsomes (AID 1963578)
How it was run: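 Fluorescence from a beta-lactamase reporter under a p53 response element was measured after cells had been incubated 16 h at 37 C with test compound and rat liver microsomes plus NADPH (0.5 mg/mL final each).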

[7] = p53 small molecule agonists, cell-based qHTS assay with human liver microsomes: qHTS cell viability counter screen (AID 1963579); note: nearly all actives have a fitted effect of over 45% in size
How it was run: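 Seed p53RE-bla cells at 4,000 per well; incubate 5 h at 37 C; add compound, human liver microsomes and NADPH; incubate 16 h at 37 C; add CellTiter-Glo; after 30 min at room temperature, read luminescence.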

[8] = p53 small molecule agonists, cell-based qHTS assay with rat liver microsomes: qHTS cell viability counter screen (AID 1963580); note: nearly all actives have a fitted effect of over 45% in size; note: potency is the fitted concentration of half-maximal effect
How it was run: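 In HCT-116 cells carrying a p53 response element-bla reporter, compounds were metabolically activated in situ by rat liver microsomes with NADPH over 16 h. Cell ATP content then served as the cytotoxicity measure.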

[9] = p53 small molecule agonists, cell-based qHTS assay (AID 1963582; active = well fitted activation curve with a large enough effect in the signal ratio in the repeat runs, not every such curve was filed as active; the % refers to the signal ratio)
How it was run: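 Reporter line: p53RE-bla. Pre-incubation 5 h, 37 C, 5% CO2; compound (DMSO, pin tool) 16 h, 37 C; B/G FRET substrate 2 h RT; fluorescence intensity read.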

[10] = target: 5-hydroxytryptamine receptor 2A (Homo sapiens) (UniProt P28223); experiment: 5-hydroxytryptamine receptor 2A (HTR2A) small molecule antagonists, cell-based qHTS assay (AID 1963586); note: nearly all actives have a fitted effect of over 45% in size; note: potency is the fitted concentration of half-maximal effect
Sequence of 5-hydroxytryptamine receptor 2A (Homo sapiens) (P28223 whole entry, looked up): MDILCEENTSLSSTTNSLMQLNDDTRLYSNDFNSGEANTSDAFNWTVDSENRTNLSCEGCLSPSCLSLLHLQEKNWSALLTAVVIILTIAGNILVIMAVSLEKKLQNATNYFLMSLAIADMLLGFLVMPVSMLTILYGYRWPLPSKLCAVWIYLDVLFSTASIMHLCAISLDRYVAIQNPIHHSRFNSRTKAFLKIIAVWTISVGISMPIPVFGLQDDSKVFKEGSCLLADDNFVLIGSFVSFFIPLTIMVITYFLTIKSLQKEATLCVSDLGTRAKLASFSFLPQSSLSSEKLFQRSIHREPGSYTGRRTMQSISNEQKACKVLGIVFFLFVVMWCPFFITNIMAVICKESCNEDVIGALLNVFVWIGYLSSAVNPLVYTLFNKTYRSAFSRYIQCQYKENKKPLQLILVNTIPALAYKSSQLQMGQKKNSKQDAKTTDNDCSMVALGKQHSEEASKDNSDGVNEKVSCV
How it was run: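 Antagonist-mode intracellular calcium assay: DOI (4 nM) added after 5 min compound pre-incubation at room temperature to dye-loaded HTR2A-CHO cells. Fluorescence followed for 3 min, sampled every second.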

[11] = target: 5-hydroxytryptamine receptor 2A (Homo sapiens) (UniProt P28223); experiment: 5-hydroxytryptamine receptor 2A (HTR2A) small molecule agonists, cell-based qHTS assay (AID 1963587); note: nearly all actives have a fitted effect of over 30% in size
How it was run: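 HTR2A-CHO cells, plated 18 h at 37 C/5% CO2, dye-loaded 1 h at 37 C; compounds in DMSO added by pin tool (agonist mode). Intracellular calcium flux read as kinetic fluorescence on FDSS over 2 min at 1 s intervals.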

[12] = target: Muscarinic acetylcholine receptor M1 (Homo sapiens) (UniProt P11229); experiment: Cholinergic receptor muscarinic 1 (CHRM1) small molecule antagonists, cell-based qHTS assay (AID 1963588); note: nearly all actives have a fitted effect of over 40% in size
Sequence of Muscarinic acetylcholine receptor M1 (Homo sapiens) (P11229 whole entry, looked up): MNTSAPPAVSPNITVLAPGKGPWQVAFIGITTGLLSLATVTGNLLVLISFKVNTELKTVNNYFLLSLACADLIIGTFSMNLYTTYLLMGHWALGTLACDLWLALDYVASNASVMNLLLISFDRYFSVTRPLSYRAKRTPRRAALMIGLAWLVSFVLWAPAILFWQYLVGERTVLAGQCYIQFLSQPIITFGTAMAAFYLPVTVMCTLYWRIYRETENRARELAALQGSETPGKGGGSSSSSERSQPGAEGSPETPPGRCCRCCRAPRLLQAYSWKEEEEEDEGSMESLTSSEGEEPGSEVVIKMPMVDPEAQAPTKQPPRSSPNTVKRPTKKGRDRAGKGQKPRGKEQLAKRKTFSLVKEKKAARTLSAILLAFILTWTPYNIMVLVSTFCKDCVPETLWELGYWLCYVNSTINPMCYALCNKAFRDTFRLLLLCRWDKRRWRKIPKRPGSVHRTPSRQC
How it was run: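 CHRM1-CHO calcium-flux assay, antagonist mode. Cells were seeded 18 h, dye-loaded 1 h at 37 C and given compound for 5 min at RT, then acetylcholine was added at 50nM. FDSS fluorescence was read 3 min; 15 concentrations, three runs.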

[13] = target: Muscarinic acetylcholine receptor M1 (Homo sapiens) (UniProt P11229); experiment: Cholinergic receptor muscarinic 1 (CHRM1) small molecule agonists, cell-based qHTS assay (AID 1963589); note: nearly all actives have a fitted effect of over 35% in size
How it was run: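 Human M1 in stable CHO line; 18 h plating, 1 h dye load 37 C; cpd added (agonist mode); Ca2+ fluorescence kinetic read, 1 s intervals; 15 conc, 3 runs.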

[14] = cAMP Responsive Elements (CRE) small molecule agonists, cell-based qHTS assay (AID 1963590)
How it was run: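 HEK 293T CRE-bla, 2,000 cells/well, 18 h preincubation 37 C/5% CO2; cpds (DMSO) pinned, 3 h; LiveBLAzer B/G FRET substrate, 2 h RT.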

[15] = cAMP Responsive Elements (CRE) small molecule antagonists, cell-based qHTS assay (AID 1963591; active = well fitted inhibition curve with a large enough effect in the signal ratio in the repeat runs, not every such curve was filed as active; the % refers to the signal ratio)
How it was run: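 Beta-lactamase reporter read by FRET substrate (LiveBLAzer B/G) after 2 h at room temperature. CRE-bla HEK293T cells had received compound plus 0.25 uM (final) NKH477 for 3 h at 37 °C.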

[16] = target: Beta-2 adrenergic receptor (Homo sapiens) (UniProt P07550); experiment: Adrenergic beta2 receptor (ADRB2) small molecule antagonists, cell-based qHTS assay (AID 1963592); note: series mostly up to about 92 µM; nearly all actives have a fitted effect of over 50% in size
Sequence of Beta-2 adrenergic receptor (Homo sapiens) (P07550 whole entry, looked up): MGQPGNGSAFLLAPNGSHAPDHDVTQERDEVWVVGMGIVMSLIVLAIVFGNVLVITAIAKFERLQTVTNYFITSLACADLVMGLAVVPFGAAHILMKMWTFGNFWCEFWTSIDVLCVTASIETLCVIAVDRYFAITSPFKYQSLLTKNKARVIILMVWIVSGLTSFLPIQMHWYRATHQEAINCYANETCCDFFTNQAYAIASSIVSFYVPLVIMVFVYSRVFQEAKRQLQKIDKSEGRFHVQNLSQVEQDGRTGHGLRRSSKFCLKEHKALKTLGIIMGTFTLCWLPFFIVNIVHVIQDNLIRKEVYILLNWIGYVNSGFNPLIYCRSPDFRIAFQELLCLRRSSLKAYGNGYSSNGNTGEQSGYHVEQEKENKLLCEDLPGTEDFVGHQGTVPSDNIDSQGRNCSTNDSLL
How it was run: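 Cells (CHO, stable ADRB2 overexpression) incubated 18-20hr at 37C; compounds added from DMSO; agonist mix (1nM isoproterenol, 100uM IBMX, 25uM Ro-20-1724) added; 0.5hr RT; d2-cAMP and anti-cAMP-cryptate added; 1hr RT; 665/615 nm read.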

[17] = target: Beta-2 adrenergic receptor (Homo sapiens) (UniProt P07550); experiment: Adrenergic beta2 receptor (ADRB2) small molecule agonists, cell-based qHTS assay (AID 1963593);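 note: CHO cells stably overexpressing human ADRB2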
How it was run: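 CHO cells stably over-expressing ADRB2 were plated overnight at 37C, then dosed with compounds plus a stimulation mix containing 100uM IBMX and 25uM Ro-20-1724 for 0.5hr at room temperature. cAMP was measured by HTRF competition, 1hr.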

[18] = target: D(2) dopamine receptor (Homo sapiens) (UniProt P14416); experiment: Dopamine D2 receptor (DRD2) small molecule agonists, cell-based qHTS assay (AID 1963594); note: nearly all actives have a fitted effect of over 35% in size
Sequence of D(2) dopamine receptor (Homo sapiens) (P14416 whole entry, looked up): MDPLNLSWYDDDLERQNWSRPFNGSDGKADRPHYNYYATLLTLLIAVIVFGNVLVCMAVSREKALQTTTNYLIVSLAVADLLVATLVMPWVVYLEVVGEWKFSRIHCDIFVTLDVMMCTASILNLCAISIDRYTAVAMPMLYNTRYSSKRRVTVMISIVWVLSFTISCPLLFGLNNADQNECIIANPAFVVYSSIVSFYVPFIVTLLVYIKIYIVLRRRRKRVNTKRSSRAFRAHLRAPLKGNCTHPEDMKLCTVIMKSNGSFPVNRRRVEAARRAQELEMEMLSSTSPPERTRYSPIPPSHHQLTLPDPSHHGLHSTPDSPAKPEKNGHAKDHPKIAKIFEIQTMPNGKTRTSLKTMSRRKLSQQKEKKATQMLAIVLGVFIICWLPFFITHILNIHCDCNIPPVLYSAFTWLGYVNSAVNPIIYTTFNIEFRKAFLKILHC
How it was run: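 HEK293 cells stably expressing DRD2 were cultured 24 h at 37 C, then given Ro20-1724 (0.1 mM final) and compounds for 10 min at room temperature. NKH477 (200nM) was then added for 30 min. cAMP was read by HTRF.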

[19] = target: D(2) dopamine receptor (Homo sapiens) (UniProt P14416); experiment: Dopamine D2 receptor (DRD2) small molecule antagonists, cell-based qHTS assay (AID 1963595; active = well fitted inhibition curve with a large enough effect in the signal ratio in the repeat runs, with a control signal flat; the % refers to the signal ratio)
How it was run: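 Antagonist mode in DRD2-HEK293 cells: after compound addition with 0.1 mM Ro20-1724, cells received quinpirole (12 nM) and NKH477 (200 nM) for 30 min at room temperature; HTRF cAMP read after 1 h detection.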

[20] = p53 small molecule agonists, cell-based qHTS assay: qHTS cell viability counter screen (AID 1963581); note: nearly all actives have a fitted effect of over 45% in size
How it was run: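 HCT-116 p53RE-bla cells, 4,000/well, plated 5 h before compound pin transfer; 16 h at 37 C; bla substrate 2 h RT; then CellTiter-Glo, 30 min RT, luminescence.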

Measured: Potency

N#CN=C1SCCN1Cc1ccc(Cl)nc1
inactive: [1] | [2] | [3] | [4] | [5] | [6] | [7] | [8] | [9] | [10] | [11] | [12] | [13] | [14] | [15] | [16] | [17] | [18] | [19]

OCCCBr
inactive: [1] | [2] | [3] | [4] | [5] | [6] | [9] | [10] | [11] | [12] | [13] | [14] | [15] | [16] | [19]
active: [8] 1.45 µM

CCCCCC[N+](=O)[O-]
inactive: [1] | [2] | [3] | [4] | [5] | [6] | [7] | [20] | [9] | [10] | [11] | [12] | [13] | [14] | [15] | [16] | [17] | [18]

CC(Cl)(Cl)Cl
inactive: [1] | [2] | [3] | [4] | [5] | [6] | [8] | [20] | [9] | [14] | [15] | [16] | [18]

CC[C@@H](CO)NC(=O)[C@@H]1C=C2c3cccc4c3c(cn4C)C[C@H]2N(C)C1
inactive: [1] | [2] | [3] | [4] | [5] | [6] | [7] | [8] | [20] | [14] | [15]

C[C@H]1[C@@H]2Cc3ccc(O)cc3[C@@]1(C)CCN2C
inactive: [1] | [2] | [3] | [4] | [5] | [6] | [20] | [9] | [10] | [11] | [12] | [13] | [14] | [15] | [16] | [17] | [18] | [19]

CCN(CC)c1nc(C)cc(OP(=S)(OC)OC)n1
inactive: [1] | [2] | [3] | [4] | [5] | [7] | [8] | [20] | [9] | [10] | [11] | [12] | [13] | [14] | [15] | [16] | [18] | [19]

CC(Oc1cc(Cl)c(Cl)cc1Cl)C(=O)O (centres undefined)
inactive: [1] | [2] | [3] | [4] | [7] | [8] | [20] | [10] | [11] | [13] | [16] | [18] | [19]

CCCCC/C=C\C/C=C\C/C=C\C/C=C\CCCC(=O)NCC(=O)O
inactive: [1] | [2] | [3] | [4] | [6] | [7] | [8] | [12] | [13] | [16] | [17] | [19]
active: [10] 14.5 µM

C[C@H]1[C@H](c2ccc(Cl)cc2)SC(=O)N1C(=O)NC1CCCCC1
inactive: [1] | [2] | [3] | [4] | [6] | [7] | [8] | [20] | [10] | [11] | [12] | [13] | [15] | [16] | [17] | [18] | [19]

CNC(=O)Oc1cccc(C(C)C)c1
inactive: [1] | [2] | [3] | [4] | [7] | [8] | [20] | [10] | [11] | [13] | [14] | [15] | [16] | [18] | [19]

Clc1ccc2ccccc2c1
inactive: [1] | [2] | [3] | [4] | [6] | [7] | [8] | [20] | [9] | [10] | [11] | [12] | [13] | [14] | [15] | [16] | [18] | [19]

From PubChem BioAssay (Tox21)
